Experimental data reported in PubChem BioAssay.
Active and inactive are the calls of the source. No stated cut-off is given here; in the data, active means inhibition above about 33%; inactive means the rest.

Assay: compounds suppressing VP16-driven luciferase signal – cell-based, luminescence, high throughput, counter-screen for LRH-1 inverse agonist project (AID 651615)
Details: Gal4-VP16 luciferase reporter cells, at 3.6 µM, stronger effect = higher value

| Structure (SMILES) | inhibition |
| --- | --- |
| Cc1ccc(CNC(=O)CN2C(=O)NC3(CCCC3)C2=O)cc1 | 0.14% (inactive) |
| CN(C)c1ccc(NC(=O)CN2CCC(NC(=O)C3CCCCC3)CC2)cc1 | -3.68% (inactive) |
| Cc1ccc[n+](CC(=O)Nc2ccc([N+](=O)[O-])cc2)c1 | -13.3% (inactive) |
| Cc1cc(/C=N/n2cnnc2)c(C)n1-c1ccc(OCc2ccc(Cl)cc2)cc1 | 31.2% (active) |
| COc1ccc(OC)c(NC(=O)c2ccccc2NC(=O)c2ccco2)c1 | -1.48% (inactive) |
| COc1cc(-c2cc(C(=O)NCc3ccc(S(N)(=O)=O)cc3)c3ccccc3n2)cc(OC)c1OC | -26.4% (inactive) |
| O=C(COc1ccc(F)c(Cl)c1)Nc1ccc(N2CCOCC2)cc1 | 3.92% (inactive) |
| Nn1c(SCC(=O)Nc2c(F)cc(F)cc2Br)nnc1C1CCCCC1 | -6% (inactive) |
| COc1ccc(NS(=O)(=O)c2ccc(-c3coc(C)n3)cc2)cc1OC | 51.4% (active) |
| COC(=O)c1ccc(NC(=O)CSc2nn3c(=O)c(C)nnc3s2)cc1 | -11.6% (inactive) |
| CCc1ccc2oc(C(=O)NCc3ccncc3)c(C)c2c1 | 6.18% (inactive) |
| O=C(COC(=O)c1ccc(S(=O)(=O)N2CCCC2)cc1)Nc1ccc(N2CCOCC2)cc1 | -7.59% (inactive) |
| Cc1ccc(S(=O)(=O)NCc2ccncc2)cc1 | 48.7% (active) |
| CCOc1ccc(NC(=O)CSc2nccn(-c3ccc4c(c3)OCCO4)c2=O)cc1 | -10.1% (inactive) |
| O=C(CCl)Nc1cccn2ncnc12 | -31.4% (inactive) |
| CCC(=O)N1CCN(c2ccc(Cl)cc2NC(=O)c2ccc([N+](=O)[O-])o2)CC1 | 4.86% (inactive) |
| COc1ccc(-c2cc3ccccc3oc2=O)cc1NC(=O)c1ccc([N+](=O)[O-])o1 | -68.2% (inactive) |
| CCCn1c2c(c(=N)c3c1CCC3)CCCC2 | 44.9% (active) |
| O=C(NCCCc1ccccc1)c1cc([N+](=O)[O-])ccc1Cl | -15.8% (inactive) |
| CN(CC(=O)Nc1ccc(N2CCOCC2)cc1)CC(=O)Nc1ccc(N2CCOCC2)cc1 | -8.87% (inactive) |

| Structure (SMILES) | inhibition |
| --- | --- |
| CC(=O)c1ccc(NC(=O)C(C)O/N=C(\N)c2ccccc2)cc1 (stereo not given) | -7.19% (inactive) |
| CC(=O)c1ccsc1-c1c(C)cc2oc(=O)cc(-c3ccccc3)c2c1C | -0.37% (inactive) |
| COc1cc(NC(=O)c2ccc([N+](=O)[O-])o2)ccc1NC(=O)c1cccs1 | -9.17% (inactive) |
| CCCCCOc1ccc(Br)cc1CSC(=N)N | 84% (active) |
| CC(C)Oc1cccc(-c2cc(C(=O)NN3CCOCC3)c3ccccc3n2)c1 | -17.7% (inactive) |
| O=C(N/N=C/c1ccc([N+](=O)[O-])s1)c1ccccc1Br | 14% (inactive) |
| COc1ccc(-c2c(C)nn3c(NC4CCCC4)cc(C)nc23)cc1OC | -3.44% (inactive) |
| C=CCOc1ccccc1CN(C(=O)CCl)c1ccc2c(c1)OCO2 | -54.5% (inactive) |
| CCOc1ccc(CCNC(=O)COC(=O)/C=C/c2ccc(OC(F)F)c(OC)c2)cc1OCC | -3.71% (inactive) |
| CCCOc1ccc2oc(=O)c3c(c2c1)CCCN3C(=O)CN1CCN(c2ncccn2)CC1 | -7.99% (inactive) |
| CCN1C(=O)c2cccc3c(NC(=O)c4ccc(S(=O)(=O)N5CCOCC5)cc4)ccc1c23 | -60.9% (inactive) |
| Cc1ccc(NC(=O)CSc2nnc(CCCCCNC(=O)OC(C)(C)C)o2)c(C)c1 | 4.4% (inactive) |
| COc1ccc2c(c1)C1C=CCC1C(c1cc3c(cc1Br)OCO3)N2 (stereo not given) | -14.3% (inactive) |
| Cc1cc2oc(=O)cc(-c3ccccc3)c2c(C)c1-c1ccc(CO)cc1 | 16.8% (inactive) |
| CCN(CC)CC(=O)Nc1ccc(-c2nc3cc(NC(=O)CN(CC)CC)ccc3o2)cc1 | -0.95% (inactive) |
| O=C1C(=C(I)I)c2ccccc2-c2ccccc21 | -39.2% (inactive) |
| O=C(Nc1ccc(N2CCOCC2)c(Cl)c1)c1ccc([N+](=O)[O-])o1 | -84.8% (inactive) |
| COc1cc(CCNc2ccc3nnc(-c4ccccc4)n3n2)cc(OC)c1OC | -65.1% (inactive) |
| CCCc1cc(=O)oc2cc(OCC(=O)NC3CC(C)(C)NC(C)(C)C3)ccc12 | 2.6% (inactive) |
| CC(=O)Oc1ccc2oc(=O)c3c(c2c1)CCCN3C(=O)CN1CCN(c2ncccn2)CC1 | -13.8% (inactive) |
